# Results reported in the supplement of paper PMC8975748.
# Counter-ions that a name gives are not always drawn. ± gives the standard deviation of the averaged measurements.
# Tests used:
# [1] = system: Saccharomyces cerevisiae BY4741 SeMeCo community; assay: mean cell size (pixel area) (pixels); higher = larger cells; details: 10 µM; 24 h; SM minimal medium
# Outline: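 A Saccharomyces cerevisiae BY4741 community carrying four plasmids, each with a fluorescent marker and each complementing one auxotrophy, was exposed for 24 h to drug at a final 10 µM in SM medium in acoustically predosed 384-well plates. The overnight preculture (OD600 = 1.0) was diluted to OD600 = 0.3 before 70 µl was added per well. Cells were then fixed with paraformaldehyde, imaged by automated confocal microscopy and analysed in Harmony to derive mean cell pixel area per well, averaged over 3 replicates. Same SeMeCo high-content imaging drug screen: Selleck FDA-approved drugs at 10 µM, 24 h in SM medium, 384-well plates, 3 replicates.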
# [2] = system: Saccharomyces cerevisiae BY4741 SeMeCo community; assay: z-score of prototroph abundance vs DMSO median; higher = larger share of this subpopulation than in DMSO controls; details: 10 µM; 24 h; SM minimal medium; subpopulation (auxotrophy): Prototroph
# Outline: (§1)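 Scoring was based on each subpopulation's abundance, expressed as a z-score against the vehicle-well median. A Saccharomyces cerevisiae BY4741 community with four plasmids, each restoring one auxotrophy and encoding a distinct fluorescent protein, was pre-grown overnight to OD600 1.0, diluted to 0.3, and added at 70 µl to 384-well plates acoustically predosed with library drugs (10 µM final). It then grew 24 h in minimal SM medium before paraformaldehyde fixation and automated confocal microscopy, with single-auxotroph fluorescent strains setting thresholds and autofluorescence correction.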
# [3] = system: Saccharomyces cerevisiae BY4741 SeMeCo community; assay: z-score of subpopulation abundance vs DMSO median, subpopulation auxotrophic for M; higher = larger share of this subpopulation than in DMSO controls; details: 10 µM; 24 h; SM minimal medium; subpopulation (auxotrophy): M
# Outline: as §1
# [4] = system: Saccharomyces cerevisiae BY4741 SeMeCo community; assay: z-score of subpopulation abundance vs DMSO median, subpopulation auxotrophic for U; higher = larger share of this subpopulation than in DMSO controls; details: 10 µM; 24 h; SM minimal medium; subpopulation (auxotrophy): U
# Outline: as §1
# [5] = system: Saccharomyces cerevisiae BY4741 SeMeCo community; assay: z-score of subpopulation abundance vs DMSO median, subpopulation auxotrophic for H; higher = larger share of this subpopulation than in DMSO controls; details: 10 µM; 24 h; SM minimal medium; subpopulation (auxotrophy): H
# Outline: as §1
# [6] = system: Saccharomyces cerevisiae BY4741 SeMeCo community; assay: z-score of subpopulation abundance vs DMSO median, subpopulation auxotrophic for LU; higher = larger share of this subpopulation than in DMSO controls; details: 10 µM; 24 h; SM minimal medium; subpopulation (auxotrophy): LU
# Outline: as §1
# [7] = system: Saccharomyces cerevisiae BY4741 SeMeCo community; assay: z-score of subpopulation abundance vs DMSO median, subpopulation auxotrophic for HU; higher = larger share of this subpopulation than in DMSO controls; details: 10 µM; 24 h; SM minimal medium; subpopulation (auxotrophy): HU
# Outline: as §1
# [8] = system: Saccharomyces cerevisiae BY4741 SeMeCo community; assay: z-score of subpopulation abundance vs DMSO median, subpopulation auxotrophic for UM; higher = larger share of this subpopulation than in DMSO controls; details: 10 µM; 24 h; SM minimal medium; subpopulation (auxotrophy): UM
# Outline: as §1
# [9] = system: Saccharomyces cerevisiae BY4741 SeMeCo community; assay: z-score of subpopulation abundance vs DMSO median, subpopulation auxotrophic for HL; higher = larger share of this subpopulation than in DMSO controls; details: 10 µM; 24 h; SM minimal medium; subpopulation (auxotrophy): HL
# Outline: as §1
# [10] = system: Saccharomyces cerevisiae BY4741 SeMeCo community; assay: z-score of subpopulation abundance vs DMSO median, subpopulation auxotrophic for HLM; higher = larger share of this subpopulation than in DMSO controls; details: 10 µM; 24 h; SM minimal medium; subpopulation (auxotrophy): HLM
# Outline: as §1
# [11] = system: Saccharomyces cerevisiae BY4741 SeMeCo community; assay: z-score of subpopulation abundance vs DMSO median, subpopulation auxotrophic for HUM; higher = larger share of this subpopulation than in DMSO controls; details: 10 µM; 24 h; SM minimal medium; subpopulation (auxotrophy): HUM
# Outline: as §1
# [12] = system: Saccharomyces cerevisiae BY4741 SeMeCo community; assay: z-score of subpopulation abundance vs DMSO median, subpopulation auxotrophic for LUM; higher = larger share of this subpopulation than in DMSO controls; details: 10 µM; 24 h; SM minimal medium; subpopulation (auxotrophy): LUM
# Outline: as §1
# [13] = system: Saccharomyces cerevisiae BY4741 SeMeCo community; assay: z-score of subpopulation abundance vs DMSO median, subpopulation auxotrophic for LM; higher = larger share of this subpopulation than in DMSO controls; details: 10 µM; 24 h; SM minimal medium; subpopulation (auxotrophy): LM
# Outline: as §1
# [14] = system: Saccharomyces cerevisiae BY4741 SeMeCo community; assay: z-score of subpopulation abundance vs DMSO median, subpopulation auxotrophic for HM; higher = larger share of this subpopulation than in DMSO controls; details: 10 µM; 24 h; SM minimal medium; subpopulation (auxotrophy): HM
# Outline: as §1
# [15] = system: Saccharomyces cerevisiae BY4741 SeMeCo community; assay: z-score of subpopulation abundance vs DMSO median, subpopulation auxotrophic for HLUM; higher = larger share of this subpopulation than in DMSO controls; details: 10 µM; 24 h; SM minimal medium; subpopulation (auxotrophy): HLUM
# Outline: as §1
# [16] = system: Saccharomyces cerevisiae BY4741 SeMeCo community; assay: z-score of subpopulation abundance vs DMSO median, subpopulation auxotrophic for L; higher = larger share of this subpopulation than in DMSO controls; details: 10 µM; 24 h; SM minimal medium; subpopulation (auxotrophy): L
# Outline: as §1
SMILES,mean cell size [1],z-score of prototroph abundance [2],z-score of subpopulation abundance [3],z-score of subpopulation abundance [4],z-score of subpopulation abundance [5],z-score of subpopulation abundance [6],z-score of subpopulation abundance [7],z-score of subpopulation abundance [8],z-score of subpopulation abundance [9],z-score of subpopulation abundance [10],z-score of subpopulation abundance [11],z-score of subpopulation abundance [12],z-score of subpopulation abundance [13],z-score of subpopulation abundance [14],z-score of subpopulation abundance [15],z-score of subpopulation abundance [16]
OCCOCCN1CCN(C2=Nc3ccccc3Sc3ccccc32)CC1 [Quetiapine Fumarate],12.42 ± 0.12,-0.49,0.24,-0.17,-0.24,-0.19,-0.61,0.49,-0.06,0.55,0.19,0.86,,,,
Cc1cc(O)cc(C)c1Cl [Chloroxylenol],12.7 ± 0.17,-1.56,0.89,0.84,0.68,0.64,1.05,1.27,0.81,0.76,0.68,0.54,0.41,0.32,0.12,
CC1(C)S[C@@H]2[C@H](NC(=O)[C@H](NC(=O)N3CCNC3=O)c3ccccc3)C(=O)N2[C@H]1C(=O)O [Azlocillin sodium salt],12.4 ± 0.27,0.68,-0.54,-1.51,-0.59,,-1.18,-1.29,,-0.3,-1.31,0.86,1.34,-0.15,0.63,1.83
O=C(O)c1ccccc1C(=O)Nc1ccc(S(=O)(=O)Nc2nccs2)cc1 [Phthalylsulfathiazole],12 ± 0.48,,1.08,1.18,-0.26,-0.05,1.23,1.23,-0.66,,0.99,-0.13,0.02,0.77,0.99,-0.97
CC1(C)S[C@@H]2[C@H](NC(=O)Cc3ccccc3)C(=O)N2[C@H]1C(=O)O [Benzathine penicilline],,0.52,-0.52,-0.09,0.18,-0.74,0.01,,-0.03,0.37,-0.33,-0.44,-0.93,-0.76,0.29,
CN(C)CCCN1c2ccccc2CCc2ccc(Cl)cc21 [Clomipramine HCl],12.55 ± 0.052,-0.93,0.54,1.4,,0.32,0.31,,-0.45,0.29,1.2,1.56,-0.41,0.1,1.45,
C[C@]12CC[C@@H]3c4ccc(O)cc4CC[C@H]3[C@@H]1CCC2=O [Estrone],12.48 ± 0.098,0.49,-0.44,,-0.34,0.11,-0.27,-0.49,-0.05,,-0.46,-0.12,,-0.17,-0.85,0.44
CC(C)NNC(=O)c1ccncc1 [Iproniazid],12.4 ± 0.22,,-0.2,1.2,0.01,1.04,0.46,0.66,-0.1,,,,0.08,,0.07,-0.39
N=C(N)NC(=N)N1CCOCC1 [Moroxydine HCl],12.4 ± 0.078,0.31,-0.15,0.43,-0.19,,-0.45,0.37,-0.09,-0.37,-0.28,0.38,,-0.15,-0.61,-0.09
Cc1ncc([N+](=O)[O-])n1CCOC(=O)c1ccccc1 [Metronidazole Benzoate],12.382 ± 0.0058,0.95,-0.51,-0.16,-1.17,-1.05,-1,,,-0.79,-0.37,-1.13,-0.57,0.12,-0.51,
Cc1ncc([N+](=O)[O-])n1CC(O)CCl (stereo not drawn) [Ornidazole],,0.34,1.05,-0.47,-0.77,-0.8,-0.37,-0.4,,-0.03,0.44,-0.87,0.41,0.34,0.77,
NC12CC3CC(CC(C3)C1)C2 [Amantadine],12 ± 0.17,0,-0.63,-0.38,0.12,0.79,,0.12,-0.09,,0.47,-0.04,0.28,,-0.31,0.99
